Inconclusive results are not listed. Where a call stands in place of a potency, no number is given. The source made the active and inactive calls. Calls follow the shape of the dose curve; as a rule, active = well fitted cell-killing curve with a large enough effect; inconclusive = small, poorly fitted or top-dose-only effect, or effect the other way; inactive = no such curve, though single readings can be large or run the other way.
Assay: Quantitative highthroughput screen to assess conditional lethalithy of SEM cells grown in RPMI1640 with dialyzed fetal bovine serum (RPMI+ds) (AID 1963884); also: nearly all actives have a fitted effect of over 35% in size
Conditions: SEM B-ALL cells, RPMI+dialyzed FBS, CellTiter-Glo viability, 48 h; series mostly up to 45.8 µM
From the text: Assay Provider: Jason Cantor Ph.D.
Department of Biochemistry
University of Wisconsin-Madison, Madison, WI, USA
Chemical screening studies have identified drug sensitivities across hundreds of cancer cell lines but most putative therapeutics fail to translate. Discovery and development of drug candidates in models that more accurately reflect nutrient levels in human blood is a major challenge. Here we performed high-throughput screens in conventional versus Human Plasma-Like Medium (HPLM) to identify compounds that were "missed" when screening using the artificial culture condition. Sets of conditional anticancer compounds spanned phases of clinical development and included non-oncology drugs were assessed. […] We also traced conditional phenotypes for several chemotherapeutics to availability of HPLM-specific metabolites and confirmed others for compounds whose reported targets are encoded by nonessential genes. Our findings establish generalizable strategies for exploiting conditional lethality in HPLM to reveal therapeutic candidates and mechanisms of action in cancer cells.
Described herein are the results of each viability screens against three cell lines: NOMO1 (an acute myeloid leukemia cell line); P12-Ichikawa (a T-cell acute lymphoblastic leukemia); and SEM (a B-cell ALL). Each assay was screened using 3 different cell culture media: homemade human plasma-Like medium with 10% dialyzed fetal bovine serum (HPLM+ds); RPMI1640 with 10% untreated FBS and 5mM glucose (RPMI+s); and RPMI1640 with 10% dialyzed fetal bovine serum and 5 mM glucose (RPMI+ds).
PROTOCOL TABLE (as described by Inglese J, Shamu CE and Guy RK. 2007)
SEQUENCE No. (e.g., 1, 2, 3, etc.); […] (e.g., Cells, Incubation, Reagent, etc.); VALUE and DESCRIPTION.
1; Cells; 5 uL; white, solid bottom 1536-well Greiner assay plate.
2; Compounds; 23 nL; Kalypsis pin tool (Wako USA) equipped with a 1536-well pin head to transfer to the assay plates.
3; Incubation; 48 hours; 37C incubation.
4; Reagent; 3 uL; CellTiter Glo (Promega).
5; Incubation; 5 min, room temperature
6; Detection; Luminescence, Viewlux PerkinElmer.
NOTES (numbers refer to Sequence numbers above)
1. Briefly, 5 ul of cell reagent was dispensed using a Multidrop Combi Dispenser. The NOMO1 and SEM cells were plated at 500 cells/well and the P12-Ichikawa line at 1000 cells/well.
2. After seeding the cells, 23 nL of MIPE 4.1 library compounds (in DMSO) were added to each plate using a Kalypsys 1536 Pintool dispenser. Bortezomib at final concentration of […] and DMSO were added to each plate as positive and negative controls respectively. For each screen, MIPE 4.1 compounds were added over an eleven-point concentration range […] in 3-fold dilutions.
3. Each plate was covered with a stainless steel gasketed lid to prevent evaporation and incubated for 48 hour at 37C, 95% relative humidity, and 5% CO2.
4-5. Three microliter CellTilter-GloTM luminescent substrate mix (Promega) reagent was added to the assay plate and incubated at room temperature for 5 min.
6. The luminescence signal was measured using a ViewLux (PerkinElmer) multiplate reader with a 2 second exposure time per plate. Data for each compound were normalized as percent viability such that measurements for DMSO and the empty well controls in each plate were defined as 100% and 0%, respectively.
With `NC(=O)Nc1sc(-c2ccc(F)cc2)cc1C(N)=O` the Potency was 14.8 µM (active).
In the case of `CC[C@H](C)C(=O)O[C@H]1C[C@@H](C)C=C2C=C[C@H](C)[C@H](CC[C@@H]3C[C@@H](O)CC(=O)O3)[C@H]21`, the Potency is reported as “inactive”.
For `Cn1cnc(-c2cc3nccc(Oc4ccc(NC(=S)NC(=O)Cc5ccccc5)cc4F)c3s2)c1`, the Potency was 0.0662 µM (active).
In the case of `CCCCc1oc2ccccc2c1C(=O)c1cc(I)c(OCCN(CC)CC)c(I)c1`, the Potency is reported as “inactive”.
With `O=c1[nH]c(=O)n([C@H]2C[C@@H](O)[C@@H](CO)O2)cc1C=CBr` the Potency was “inactive”.
For `Cc1cn2c(-c3cn[nH]c3)cnc2c(Nc2ccc(C(=O)N3CCNCC3)cc2F)n1`, the Potency was 14.8 µM (active).
In the case of `CCc1nc(C(N)=O)c(Nc2ccc(N3CCC(N4CCN(C)CC4)CC3)c(OC)c2)nc1NC1CCOCC1`, the Potency is reported as 0.209 µM (active).
For `COCCOc1nc(-c2ccc(Cl)c(Cl)c2)n(-c2ccc(NC(=O)CCl)cc2)n1`, the Potency was “inactive”.
For `Nc1ccn([C@@H]2O[C@H](CO)[C@@H](O)[C@H]2O)c(=O)n1`, the Potency was “inactive”.
For `NC(=O)c1ccc(-c2nc(-c3ccc4c(c3)OCO4)c(-c3ccccn3)[nH]2)cc1`, the Potency was “inactive”.
For `Cc1cc2c(s1)Nc1ccccc1N=C2N1CCN(C)CC1`, the Potency was “inactive”.
With `COc1ccc2c(c1OC)C(=O)OC2[C@H]1c2c(cc3c(c2OC)OCO3)CCN1C` (stereo not given in full) the Potency was 0.187 µM (active).
In the case of `Cc1cc(Nc2cc(N3CCN(C)CC3)nc(Sc3ccc(NC(=O)C4CC4)cc3)n2)n[nH]1`, the Potency is reported as 0.332 µM (active).
With `O=C1N(c2ccccc2)c2ccccc2C1(Cc1ccncc1)Cc1ccncc1` the Potency was “inactive”.
In the case of `O=C1C(CCC(O)c2ccc(F)cc2)C(c2ccc(O)cc2)N1c1ccc(F)cc1` (stereo not given), the Potency is reported as “inactive”.
With `CC(C)OC(=O)C(C(=O)OC(C)C)=C1SC=CS1` the Potency was “inactive”.
In the case of `CN(c1ncccc1CNc1nc(Nc2ccc3c(c2)CC(=O)N3)ncc1C(F)(F)F)S(C)(=O)=O`, the Potency is reported as 1.05 µM (active).
With `NS(=O)(=O)c1cc2c(cc1Cl)NC=NS2(=O)=O` the Potency was “inactive”.
For `CCOC(=O)[C@H](CCc1ccccc1)N[C@@H](C)C(=O)N1CCCC1C(=O)O` (stereo not given in full), the Potency was “inactive”.
For `CN[C@H]1[C@@H](O[C@@H]2[C@H](O[C@@H]3[C@@H](O)[C@@H](O)[C@@H](N=C(N)N)[C@@H](O)[C@@H]3N=C(N)N)O[C@H](C)[C@@]2(O)C=O)O[C@@H](CO)[C@@H](O)[C@H]1O`, the Potency was “inactive”.
In the case of `Nc1ccn([C@H]2CC[C@@H](CO)O2)c(=O)n1`, the Potency is reported as 7.43 µM (active).
In the case of `C[C@H](NC(=O)C(C#N)=Cc1cccc(Br)n1)c1ccccc1`, the Potency is reported as 1.32 µM (active).
For `CC[C@@H]1C=C(C)C[C@H](C)C[C@H](OC)[C@H]2O[C@@](O)(C(=O)C(=O)N3CCCC[C@@H]3C(=O)O[C@H](C(C)=C[C@@H]3CC[C@H](Cl)[C@H](OC)C3)[C@H](C)[C@@H](O)CC1=O)[C@H](C)C[C@H]2OC`, the Potency was 1.48 µM (active).
In the case of `Nc1nnc(-c2cccc(Cl)c2Cl)c(N)n1`, the Potency is reported as “inactive”.
For `Cc1nc2cnc3ccc(C#Cc4cccnc4)cc3c2n1-c1ccc(C(C)(C)C#N)cc1`, the Potency was 0.209 µM (active).
In the case of `Oc1cccc(-c2nc(N3CCOCC3)c3oc4ncccc4c3n2)c1`, the Potency is reported as 7.62 µM (active).
In the case of `COc1cc2nccc(Oc3ccc(NC(=O)Nc4cc(C)on4)c(Cl)c3)c2cc1OC`, the Potency is reported as 4.69 µM (active).
With `CCS(=O)(=O)Nc1ccc2[nH]c(O)c(C(=Nc3ccc(CN4CCCCC4)cc3)c3ccccc3)c2c1` the Potency was 0.0935 µM (active).
In the case of `CON(C)C(=O)N1N=C(c2cc(F)ccc2F)S[C@]1(CCCN)c1ccccc1`, the Potency is reported as “inactive”.
For `CC=CC(=O)N(CC)c1ccccc1C`, the Potency was “inactive”.
With `COc1ccc(CCC(=O)c2c(O)cc(O[C@@H]3O[C@H](CO)[C@@H](O)[C@H](O)[C@@H]3O[C@@H]3O[C@@H](C)[C@H](O)[C@@H](O)[C@@H]3O)cc2O)cc1O` the Potency was “inactive”.
In the case of `C[C@@H]1CC(=O)NN=C1c1ccc(NN=C(C#N)C#N)cc1`, the Potency is reported as 16.6 µM (active).
With `Cc1nc(N)sc1-c1ccnc(Nc2ccc(N3CCOCC3)cc2)n1` the Potency was 2.09 µM (active).
In the case of `Cn1cc(-c2ccc3ncc(Cc4ccc5ncccc5c4)n3n2)cn1`, the Potency is reported as 10.5 µM (active).
In the case of `CC1(C)OC2=C(C(=O)c3ccccc3C2=O)[C@H](NCc2ccccc2)[C@H]1O`, the Potency is reported as 16.6 µM (active).
With `COc1ccc(-c2ccc3c(N4CCOCC4)nc(N4C[C@@H](C)O[C@@H](C)C4)nc3n2)cc1CO` the Potency was 2.64 µM (active).
With `O=C(CCCN1CCC(O)(c2ccc(Cl)cc2)CC1)c1ccc(F)cc1` the Potency was “inactive”.
With `CC(C)(C)[C@H](NC(=O)c1ccc(N)c(Cl)c1)C(=O)N1CCC[C@@H]1C(=O)N[C@H](C#N)CC(=O)O` the viability was 105% [at 3.51 µM] (inactive).
With `CC(C)c1ccc2c(c1)c(SC(C)(C)C)c(CC(C)(C)C(=O)O)n2Cc1ccc(Cl)cc1` the Potency was “inactive”.
For `COC(=O)C1=C(C)NC(C)=C(C(=O)OCCCN2CCC(c3ccccc3)(c3ccccc3)CC2)C1c1cccc([N+](=O)[O-])c1` (stereo not given), the Potency was “inactive”.
Potency is read from the fitted curve at half-maximal effect.
